From PubChem BioAssay AID652017 (The Scripps Research Institute Molecular Screening Center, 2013) come the findings set out here.

In all, about 370,000 compounds went through this assay and about 3,800 (1%) were called active. The full list was thinned out, with actives kept by preference. Values without a mark were called inactive. Cut-off read from the data, not from the text of the source: active = activation above about 7.8%; inactive = the rest.

A short description of the experiment: SMARCA2 (BRM) function activators, primary screen, cell-based, luminescence, high throughput (AID 652017).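 Note: 0% = vehicle wells and 100% = reference activator wells.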 Particulars: MG213 cells, MMTV-luciferase reporter, dexamethasone, overnight; at 9.1 µM; active compounds read high.
On to `CC(C)N1CCCCC(NC(=O)c2ccc3ccccc3c2)C1=O` (stereo not drawn), for which the activation was -1.33%. As for `C[C@@H]1ON(C)[C@H]2C[C@H]3c4[nH]c5cccc(-c6ccc7c(c6)OCO7)c5c4CCN3C[C@@H]12`, the figure is -5.68%; as for `O=C(CSc1n[nH]c(-c2cccnc2)n1)Nc1ccnc2ccccc12`, -1.59%; as for `Nc1ccc(N=Nc2ccccc2Cl)c(N)n1`, 7.92% (active). As for `CC(=O)N1CCCN(C2=Nc3ccccc3Sc3ccccc32)CC1`, the figure is -0.9%.

Take `CCCn1c(=O)c2ccccc2n2c(SCC(=O)/C(C#N)=C(\C)N)nnc12`: the activation is 9.35% (active).

For the compound `Cc1ccc(NC(=O)C(=O)NCc2ccco2)c(C)c1`, the activation was 9.32% (active). As for `COc1ccc(-n2c(COc3ccc(C)cc3)nnc2SCC(=O)Nc2ccc(Oc3ccccc3)cc2)cc1`, the figure is -5.92%; as for `CCCCN(C)Cc1c(C)[nH]c2ccc(Cl)cc2c1=O`, -3.5%; as for `COC(=O)[C@H](CCSC)NC(=O)Nc1ccc(OC)cc1`, 0.38%. As for `N/C(=N\OC(=O)CCc1ccccc1)c1ccc(Cl)cc1`, the figure is 5.53%; as for `CN1C(=O)C2(OCCCO2)c2cc(Cl)ccc21`, -0.14%; as for `CCc1c(C)c2ccc(OC3CCCCC3=O)cc2oc1=O` (stereo not drawn), 13.8% (active).

In the case of `Cc1nn(C(C)C(=O)NCCC2=CCCCC2)c(=O)c2nn(-c3ccccc3)c(C)c12` (stereo not drawn), the activation was 0.01%.

On to `O=C(CSc1nc2ccccc2s1)N=Nc1c(O)[nH]c2ccccc12`, for which the activation was -2.44%. As for `O=S1(=O)CCC(NC(=S)SCc2ccccc2Br)C1` (stereo not drawn), the figure is -1.67%; as for `CC(=O)c1sc(N/N=C\c2ccc(C)cc2)nc1C`, 13.4% (active). Turning to `Cc1nc(N)sc1N=Nc1c(C)n(C)n(-c2ccccc2)c1=O`, the activation is -4.59%. As for `COc1cc(CNCc2ccc(OC)c3ccccc23)cc(OC)c1OC`, the figure is -2.64%; as for `CN(C)S(=O)(=O)c1cccc(C(=O)N/N=C\c2ccco2)c1`, -2.36%. As for `CCc1ccc(NC(=O)N2CCc3ccccc3C2)cc1`, the figure is 7.91% (active). As for `O=C(CC1CCCCC1)NCc1ccccc1`, the figure is 2.93%; as for `COc1ccc(CCNC(=O)CSc2nc3c([nH]2)c(=O)n(C)c(=O)n3C)cc1`, -2.8%; as for `O=C(O)c1ccc(NC(=O)c2ccc(COc3ccc(Cl)cc3)o2)cc1`, -1.89%. For the compound `COCC(=O)N1CCCC(C(=O)c2ccc(C(F)(F)F)cc2)C1` (stereo not drawn), the activation was -2.48%. As for `O=C(NCc1ccccc1)c1onc(CSc2nc3ccccc3[nH]2)c1C(=O)NCc1ccccc1`, the figure is -0.17%; as for `COC(=O)[C@]12C[C@H](CC(=O)NCCCN3CCCC3=O)C(=O)N(CCc3ccc(OC)c(OC)c3)C1=C[C@H](COCc1ccccc1)O[C@@H]2C`, -2.89%; as for `COc1ccc(C(CNC(=O)c2ccc(S(=O)(=O)Nc3ccccc3F)cc2)N(C)C)cc1` (stereo not drawn), 8.4% (active). As for `CC(C)COc1ccc(C(=O)NNC(=O)CCC(=O)c2cccs2)cc1`, the figure is 0.68%; as for `CC(C)n1c(NCc2c[nH]c3ccccc23)nc2ccccc21`, -2.21%; as for `COc1cccc(C(=O)Nc2nnc(S(=O)(=O)N3CCOCC3)s2)c1`, -2.26%. As for `O=C(CSc1nnc(-c2ccccc2)n1Cc1ccco1)Nc1ccccc1-c1ccccc1`, the figure is -7.03%. Turning to `Cc1ccccc1NC(=O)c1cc(S(=O)(=O)N2CCOCC2)cs1`, the activation is -0.28%. For the compound `C/C(=N\c1nc2ccccc2n1C)c1cc(Cl)ccc1O`, the activation is 0.8%. On to `CCOC(=O)C1=C(c2ccccc2)NC(=O)NC1c1cc(OC)c(OC)cc1OC` (stereo not drawn), for which the activation was -1.63%. On to `CCOC(=O)c1sc(/N=C/Nc2nc(C)c(C(=O)OCC)s2)nc1C`, for which the activation is -0.22%. Consider `C[C@@H](NC(=O)c1ccccc1OCC(=O)Nc1ccc(I)cc1)C(=O)N(C)Cc1ccccc1`, for which the activation is -3.4%. As for `COCC1CCN(C(=O)C2CCC(=O)N(Cc3cccc(C(F)(F)F)c3)C2)CC1` (stereo not drawn), the figure is 13.1% (active); as for `CCc1cc(C(c2ccccc2OC)N2CCOCC2)c(NC(=O)c2ccccc2)s1` (stereo not drawn), -0.4%; as for `C1=C(CCNc2ncnc3c2cnn3-c2ccccc2)CCCC1`, 10.2% (active). Take `Cc1nnc(NC(=O)CSc2nccn2-c2cccc(C)c2C)s1`: the activation is -0.75%.

Regarding `COC(=O)[C@H](C(C)C)N1CCc2nnn(Cc3ccc(C)cc3)c2-c2ccccc2S1(=O)=O`, the activation was -3.89%.

Take `CN(C)C(=S)N=c1ssc(=S)n1Cc1ccco1`: the activation is 8.22% (active). As for `CCOC(=O)[C@]12CCCC3=C1N(CCC3)C(=O)[C@@H](CC(=O)NCc1cccs1)C2`, the figure is -4.78%; as for `CC(C)N1CCCCC(NC(=O)C(C)(C)C)C1=O` (stereo not drawn), 0.13%. As for `COC(=O)[C@@]12CCCCC3=C1N(CCC3)C(=O)[C@H]2CC(=O)NCc1cccc2ccccc12`, the figure is -2.69%; as for `CCOC(=O)Nc1ccc(NC(=O)OCC)cc1`, 11.1% (active). As for `COc1ccc(N(CC(=O)NC(C)(C)C)C(=O)c2ccco2)cc1`, the figure is -1.03%; as for `CC(NCc1ccco1)C(=O)N1CCCCC1` (stereo not drawn), -2.78%. Turning to `Cc1ccc(NC(=O)C(=O)NCc2ccc(/C=N/NC(=O)c3c(C)nc4cc(C)ccn34)o2)cc1`, the activation was -0.59%.

Consider `COc1ccc(CN2CC[C@H]3C=CC[C@@H](C(=O)N4CCOCC4)[C@H]3C2=O)cc1OC`, for which the activation is 1.07%. As for `O=C(COC(=O)C1CC2C=CC1C2)Nc1ccccc1` (stereo not drawn), the figure is -3.49%; as for `C=C(C)C#CC(Cc1ccccc1)NCC1CC1` (stereo not drawn), -5.21%. Regarding `CC(CCN1CCC(C(O)(c2ccccc2)c2ccccc2)CC1)Oc1ccc(C(F)(F)F)cc1` (stereo not drawn), the activation was 0.64%.

`COc1ccc(-c2cc3ncccc3cn2)cc1`: the activation is 8.94% (active). As for `CN(C)/C=C/C(=O)c1cnc2sccn2c1=O`, the figure is -3.44%.

In the case of `COC(=O)[C@]12C[C@H](CC(=O)NCc3ccccc3)C(=O)N(Cc3ccccc3)C1=C[C@H](COCc1ccccc1)O[C@@H]2C`, the activation was 2.84%. As for `COc1ccc(Cl)cc1NC(=O)CN(C)CC(=O)Nc1ccc2c(c1)OCO2`, the figure is -3.2%.
